# This is one part of a sample in which hits are shown more often than they occur.
# mHTT-CaM PPI inh: disrupts binding of mutant huntingtin to calmodulin; P42858; AlphaScreen His-mHTT/GST-CaM binding, luminescence; inhibition, % at 15 µM; hit rate 3.6% among 190,000; AID 1671202;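 note: 0% = both proteins with DMSO and 100% = one protein alone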
# Pf apPOL inh: Pf-apPOL DNA polymerase inhibition | Recombinant Pf-apPOL, molecular beacon fluorescence, 1.5 h | inhibition, % at 10 µM | hit rate 0.25% among 210,000
# * hit, by the source's call; i = inactive; . = no result given; ! = not active in a repeat. Cut-off read from the data, not from the text of the source: active = inhibition above about 50%; inactive = the rest.
SMILES,mHTT-CaM PPI inh,Pf apPOL inh
COc1ccc(-c2nc3ccc(N=Cc4cc5c(cc4[N+](=O)[O-])OCO5)cc3o2)cc1,21,-5
O=[N+]([O-])c1ccc(NN=C2CCCCCC2c2ccccc2)c([N+](=O)[O-])c1 (stereo unspecified),.,-3
COc1ccccc1CC(=O)N1CCCC1c1ccc(Cl)cc1 (stereo unspecified),59*,-2
Cc1cccc(NC(=O)CN2CCC3(CC2)N=C(c2ccc(F)cc2)C(=O)N3)c1,-8,-1
OC[C@@H]1[C@@H](c2ccc(Cl)cc2)C(c2ccc(F)cc2)=NN1c1ccccc1,72*,-4
O=C(Cc1ccccc1F)Nc1cc(-c2ccccn2)no1,-5,-3
Cc1ccc(OCC(O)CN2CCN(c3ccccc3)CC2)c(C)c1 (stereo unspecified),14,2
COc1cc(Cl)cc(/C=C2\C(=O)NN(c3cccc(Cl)c3)C2=O)c1O,58*,0
Cc1ccccc1CC(=O)N1CCN(c2cc(-c3cccnc3)[nH]n2)CC1,-6,-2
CCOc1ncccc1C(=O)Nc1ccc(Nc2ccccc2)cc1,85*,-2
CC(=O)N1N=C(c2ccccc2)CC1c1ccc(N(C)C)cc1 (stereo unspecified),19,-7
N#Cc1c(N)sc2c1CCCC2,4,-2
CCCCC(=O)NC(c1ccco1)c1cc([N+](=O)[O-])c2cccnc2c1O (stereo unspecified),100*,0
COc1ccc(N2CCN(C(=O)C34CC5(C)CC(C)(CC(C)(C5)C3)C4)CC2)cc1,54*,3
CN(C)Cc1cc(Cl)ccc1O,-3,2
CN(C)c1ccc(NC(=O)Nc2cn(C)c3ccccc23)cc1,56*,2
COCCN=C1Nc2ccccc2NC12CCCN(C(=O)Cc1c(F)cccc1Cl)C2 (stereo unspecified),46,0
O=C(NCc1ccncc1)c1cccc(N2CCNC(c3ccccc3)C2)n1 (stereo unspecified),1,-13
COc1ccc(C2=NN(C(=O)CN3CCOCC3)C(c3ccccc3Cl)C2)cc1 (stereo unspecified),21,-5
O=C(O)c1cccc(S(=O)(=O)N2CCCCCC2)c1,-15,-3
COc1ccc(S(=O)(=O)N2CC3CN(C(=O)c4ccc(C#N)cc4)CC(C2)O3)cc1,1,-10
O=C1OCCN1C(=O)[C@H]1[C@H](c2ccc(F)cc2)C(c2cccc(Cl)c2)=NN1c1ccccc1,19,1
CCOc1ccc(CNC(=O)c2cc3c(s2)CCN(C(=O)c2ccccc2)C3)cc1,12,-5
OC/C=C/C=C/c1ccc(F)cc1,72*,3
Nc1cc(Cl)c(Oc2cccc(Cl)c2Cl)cc1[N+](=O)[O-],97*,-3
SMILES,mHTT-CaM PPI inh,Pf apPOL inh
CCCCOc1ccccc1/C=c1\sc2nc(=O)c(Cc3ccccc3)nn2c1=O,2,-2
CNc1ccc(C(=O)N2CCOC(COc3ccc4c(c3)CCCC4)C2)cc1 (stereo unspecified),52*,-7
CC1=C(C(=O)Nc2cc(C)ccn2)C(c2cc(C)sc2C)C2=C(CC(C)(C)CC2=O)N1 (stereo unspecified),6,6
COc1ccc(C2C=C(c3ccc(Br)cc3)Nc3ncnn32)c(OC)c1 (stereo unspecified),14,-5
O=Cc1cc(Cc2ccccc2)cc(Br)c1O,100*,-3
COc1ccc(Cl)cc1NC(=O)c1cncc(-c2ccc(C)cc2)c1,3,1
COC(=O)Nc1ccc(S(=O)(=O)Nc2cc(C(C)C)c(O)c(C(C)C)c2)cc1,56*,1
CCN1C(=O)c2cccnc2Sc2cc(C(=O)N3CCOCC3)ccc21,0,1
CC(C)C(=O)NCc1csc(C2CCN(C(=O)c3ccc(C(F)(F)F)cc3)CC2)n1,18,-2
O=S(=O)(Nc1ccc(F)cc1)c1cccnc1Nc1cccc(F)c1,23,1
O=C1OC(c2ccc(Cl)c([N+](=O)[O-])c2)=N/C1=C\c1ccccc1F,-2,22
N/C(=N\OS(=O)(=O)c1ccccc1)c1ccccn1,i,1
Oc1ccccc1C=NNc1nc2c(Cl)cc(Cl)cc2s1,.,0
COc1ccc(NC(=O)CCC2CCCCC2)cc1OC,9,-2
Cc1nc(C)c(Cc2cccc(F)c2)c(N2CCN(C(=O)c3ccccc3)CC2)n1,7,-2
O=C(Nc1ccc2c(c1)OCO2)C1CCN(c2cc(N3CCCCC3)ncn2)CC1,56*,-4
COc1ccc(-c2noc(C3CCN(CC(=O)Nc4cc(C)ccc4C)CC3)n2)cc1,-2,-3
COc1ccc(O)c(CN2CCN(Cc3ccccc3[N+](=O)[O-])CC2)c1,26,-1
COc1c2c(cc3oc(=O)ccc13)OC(C)(C)CC2=O,.,-1
Nc1cccc2ccc(-c3cnc4ccccc4c3)nc12,57*,-1
Cc1nc2cc(NC(=O)c3cc(-c4cccs4)[nH]n3)ccc2s1,10,1
CC1(C)CC(=O)C2=C(C1)OC(N)=C(C#N)C2c1ccc(-c2ccccc2)cc1 (stereo unspecified),-8,1
Cc1ccc(NC(=O)C2CCCN(c3cc(=O)n(C)c(=O)n3C)C2)cc1F (stereo unspecified),3,7
c1ccc(-c2cnc(-c3cccc4ccccc34)o2)cc1,-27,.
O=C(c1ccc(S(=O)(=O)N2CCCCC2)cc1)N1CCN(c2ccccc2)CC1,100*,-21
SMILES,mHTT-CaM PPI inh,Pf apPOL inh
O=C(Cn1cnc([N+](=O)[O-])n1)Nc1cc(Oc2cccc(Cl)c2)cc([N+](=O)[O-])c1,62*,3
CC(NC(=O)c1sc2ncccc2c1-n1cccc1)c1ccc(F)cc1 (stereo unspecified),-3,4
Cc1cccc(C(=O)N2CCC(=O)N([C@H](COCc3ccc(Cl)cc3)Cc3ccccc3)CC2)c1,99*,-12
Cc1ccc(S(=O)(=O)N2CCC(=O)N([C@H](COCc3cccc(C)c3)Cc3ccccc3)CC2)cc1,13,-2
COc1cc(/C=C2\C(=O)ON=C2C)cc(Br)c1OCc1cccc(F)c1,51*,-3
CC1(O)NC(C(C#N)C#N)=C(C#N)C(c2ccc(F)cc2)C1[n+]1ccccc1 (stereo unspecified),0,-2
O=C(N1CC(c2nc(-c3ncccn3)no2)C1)C1(c2ccccc2)CCOCC1,-8,1
Nc1ccc(-c2nc3ccc(Oc4ccc5nc(-c6ccc(N)cc6)[nH]c5c4)cc3[nH]2)cc1,84*,-3
Cc1cccc(OCC(=O)N2CCCC2c2nc(-c3cccc(Cl)c3)no2)c1 (stereo unspecified),78*,-5
COc1ccc(-c2nc3ccc(C)cn3c2NC(=O)C2CCCCC2)cc1OC,36,3
O=C(C[C@H]1C(=O)N(Cc2ccccc2)C[C@@H]1Cc1ccccc1)Nc1ccc(Br)cc1,52*,0
Cn1ncc([N+](=O)[O-])c1C(=O)NNC(=S)NC1CCCC1,-2,.
C/C(=N/O)C1C(=O)c2ccccc2C1=O,i,.
CCOc1ccc(NC(=O)c2c(NC(=O)CN3CCN(C)CC3)sc3c2CCC3)cc1,1,-6
CSc1ccc(CNC(=O)C2CCCN(c3nccc(C)n3)C2)cc1 (stereo unspecified),2,24
COc1cccc(C2=NN(C(=O)CN3CCCCC3)C(c3ccccc3C)C2)c1 (stereo unspecified),61*,-5
COc1cc2c(cc1OC)C(COc1ccccc1OC)N(C(=O)c1ccccc1OC)CC2 (stereo unspecified),37,-6
CC1CCCN(c2cc(NCCCC(=O)O)c3c4c(onc24)-c2ccccc2C3=O)C1 (stereo unspecified),77*,0

# Source: PubChem BioAssay (University of Kansas High Throughput Screening Laboratory)
